Data reported in PubChem BioAssay.
Calls of active or inactive are those of the source.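 The calls were made as follows, unless noted: active = compounds that lower survival of HCT116 colon cancer cells in the luminescence readout, no numeric limit stated; inactive = the rest.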

Columns and labels:
[1] = stimulators of nuclear beta-catenin in C2C12, primary screen, imaging, WNT3A-conditioned medium, mouse C2C12, NPC library (AID 1117326; in the data active = nuclear beta-catenin stimulation mostly above about 4.2%, no sharp cut-off; inactive = mostly below about 10%; also: reference of the scale not given here); details: stronger effect = higher value
[2] = stimulators of insulin release from INS-1E, primary screen, cell-based, 5 mM glucose, NPC library (AID 1117329;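 active = compound raises insulin release from rat beta cells at 5 mM glucose, no numeric limit stated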; also: reference of the scale not given here); details: rat INS-1E insulin secretion, at 10 µM, stronger effect = higher value
[3] = growth inhibition of GSK3B-pretreated HCT116 cells – cell-based, CellTiter-Glo, 0.2 to 20 µM (AID 1117336;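 active = compounds lowering colon cancer cell viability after pretreatment blocking the GSK3B kinase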); details: HCT116 viability after GSK3B inhibitor, at 20 µM, stronger effect = higher value
[4] = inhibition of endothelial tube formation, primary screen, imaging, VEGF stimulated, CD31 staining, tube area, NPC library (AID 1117340;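 active = compound that reduces growth-factor-driven endothelial tube area in a mixed cell culture, no cutoff stated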); details: VEGF-stimulated ADSC/ECFC co-culture, at 10 µM, stronger effect = higher value
[5] = glucagon-like peptide 1 release enhancers, primary assay, NCI-H716 cell line, NPC library (AID 1117341;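 active = compound raises GLP1 secretion from the human gut endocrine cells, with no numeric limit stated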; also: reference of the scale not given here); details: NCI-H716 cells, at 10 µM, stronger effect = higher value
[6] = HCT116 colon cancer cell growth inhibition, primary screen, CellTiter-Glo luminescence, NPC library (AID 1117342); details: at 20 µM (top of the series)
[7] = CellTiter-Glo luminescent readout of SW480 viability loss, NPC library primary (AID 1117343;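 active = compounds that lower viability of the colon cancer cells in the luminescence readout, with no numeric limit stated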); details: CellTiter-Glo luminescence; at 20 µM (top of the series)
[8] = decreased DLD-1 cellular survival, CellTiter-Glo luminescent readout, NPC compound collection, primary HTS (AID 1117346;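 active = compounds that lower survival of DLD-1 colon cancer cells in the luminescence readout, no cutoff given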); details: DLD-1 viability, CellTiter-Glo luminescence; at 20 µM (top of the series)

Row | Compound | nuclear beta-catenin stimulation ([1]; at 10 µM) | nuclear beta-catenin stimulation ([1]; stimulation, at 2 µM) [%] | insulin secretion stimulation [2] | viability decrease [3] | tube area decrease [4] | GLP1 secretion stimulation [5] | inhibition of viability [6] | viability decrease (inhibition) [7] | viability decrease (inhibition) [8]
1 | CCC(=O)Nc1ccc(O)cc1 | 9.3% (inactive) | 1.9 | -2.2% (inactive) | -1% (inactive) | 16% (inactive) | 4.4% (inactive) | 12.2% (inactive) | 27% (inactive) | 14.6% (inactive)
2 | CON=C(C(=O)N[C@@H]1C(=O)N2C(C(=O)O)=C(C[N+]3(C)CCCC3)CS[C@H]12)c1csc(N)n1 | -2.1% (inactive) | 0.2 | 3.1% (inactive) | 4.1% (inactive) | 2.5% (inactive) | -0.7% (inactive) | -21.3% (inactive) | -14.4% (inactive) | -9.8% (inactive)
3 | CCN(CC)CCOC(=O)C1(c2ccccc2)CCCC1 | -1.2% (inactive) | -0.5 | 9.3% (inactive) | -14.1% (inactive) | 22.6% (inactive) | -2.7% (inactive) | 4% (inactive) | -1.9% (inactive) | -2.6% (inactive)
4 | NS(=O)(=O)c1cc(C(=O)NN2C[C@H]3[C@H]4CCC(C4)[C@H]3C2)ccc1Cl | -1.3% (inactive) | 2.2 | -3.6% (inactive) | -4.2% (inactive) | -14.3% (inactive) | -0.6% (inactive) | 10.3% (inactive) | -2.9% (inactive) | -6.4% (inactive)
5 | CC/C=C(\C(=O)N[C@@H]1C(=O)N2C(C(=O)OCOC(=O)C(C)(C)C)=C(COC(N)=O)CS[C@H]12)c1csc(N)n1 | -1% (inactive) | -0.1 | 1.85% (inactive) | -5.5% (inactive) | -9.6% (inactive) | -0.1% (inactive) | -6.4% (inactive) | -3.4% (inactive) | -17.7% (inactive)
6 | Oc1ccc(CCNCCCCCCNCCc2ccccc2)cc1O | 5% (inactive) | 0.9 | 27.8% (active) | 83.3% (active) | 31.4% (inactive) | 0.6% (inactive) | 83.5% (active) | 99.5% (active) | 101% (active)
7 | Cc1ccc(/C=N/n2c(-c3ccccc3)csc2=S)cc1 | 1.7% (inactive) | -0.8 | 5% (inactive) | 50.3% (active) | 18.4% (inactive) | 0.3% (inactive) | 16.7% (inactive) | 56% (active) | 37.1% (inactive)
8 | CCOC(=O)c1c(N)sc2c1CCN(Cc1ccccc1)C2 | 0.4% (inactive) | 0.3 | -0.1% (inactive) | 21.9% (inactive) | 33.8% (inactive) | 0.5% (inactive) | 47.3% (inactive) | 84.1% (active) | 31.8% (active)
9 | Cc1nc(-c2ccc(Cl)cc2)oc1COC(C)(C)C(=O)O | 0.5% (inactive) | 0.6 | 3.1% (inactive) | -10.1% (inactive) | 9.7% (inactive) | -2.6% (inactive) | 8.5% (inactive) | 14.8% (inactive) | 10% (active)
10 | Cc1cc(O)c(Cl)c(C)c1Cl | 0.8% (inactive) | -0.1 | -1.8% (inactive) | -24.1% (inactive) | 7.2% (inactive) | -2% (inactive) | -6.7% (inactive) | -0.8% (inactive) | -12.3% (inactive)
11 | Cc1ccccc1N=Nc1ccc(N=Nc2c(O)ccc3ccccc23)c(C)c1 | 4.6% (inactive) | 5.4 | 1.7% (inactive) | 2.6% (inactive) | 38.9% (inactive) | -8.5% (inactive) | 6.3% (inactive) | 17.9% (inactive) | 15.4% (inactive)
12 | COC(=O)c1ccccc1C(=O)c1ccc(OCCN2CCCCC2)cc1 | 0.4% (inactive) | 0.7 | 0.95% (inactive) | 26.9% (inactive) | -5.8% (inactive) | 3.5% (inactive) | 39.7% (inactive) | 15.8% (inactive) | 39.7% (inactive)
13 | CO/N=C(\C(=O)O)c1csc(NC(=O)CCl)n1 | 0.7% (inactive) | 2.9 | 1.4% (inactive) | 16.2% (inactive) | -12.1% (inactive) | 1.7% (inactive) | -2% (inactive) | -1.7% (inactive) | -2.1% (inactive)
14 | CN1CCN(C(=O)C2CCCCC2)CC1 | 0% (inactive) | -0.3 | 4.2% (inactive) | -2.7% (inactive) | -5.2% (inactive) | 5.1% (inactive) | 12% (inactive) | 28.1% (inactive) | 11.9% (inactive)
